In PubChem BioAssay one finds composite z-score and z-score data, which are given here for six molecules.

Calls of active or inactive are those of the source.

The subject of assay [1] is Plasmodium falciparum Sir2 (PF13_0152, Sir2A). The assay can be described thus: pfSir2 binders on small-molecule microarrays, primary screen, biochemical, small-molecule microarray, 635 nm fluorescence (AID 1098).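 Further: score merges spot fluorescence intensity with its signal-to-noise ratio.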 The settings on record: small-molecule microarray binding, fluorescence 635 nm; higher = more signal.
A short description of assay [2]: small-molecule microarray binders of probe aDKK1, primary screen, biochemical, biotinylated probe, 635/667 nm fluorescence (AID 1099).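 Further: score merges 667nm spot fluorescence with signal to noise across triplicate slides.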 The settings on record: higher = more signal.
Assay [3] can be described thus: small-molecule microarray binders of probe aCHRDL2, primary screen, biochemical, biotinylated probe, 635/667 nm fluorescence (AID 1100). The following applies: higher = more signal.
Assay [4] in a line: splicing luciferase reporter signal modulators, primary screen, spliceosome inhibition project, cell-based, HEK293, splice +/- reporter (AID 1101).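 Further: HEK293 cells carrying a splicing-competent luciferase reporter gene; test concentration not given here.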 The following applies: luminescence, 24 h, higher = more signal, called active from +8 up or from −8 down.
For assay [5], the target named is Fibroblast growth factor 10 (Homo sapiens) (UniProt O15520). The assay can be described thus: FGF10 binders on small-molecule microarrays, primary screen, biochemical, small-molecule microarray, 635 nm fluorescence (AID 1102). The following applies: FGF10 binding, fluorescence 635 nm, higher = more signal.
For assay [6], the system named is glycogen synthase kinase-3 (GSK3A per assay name; protocol says GSK3B). The assay can be described thus: GSK3 binders on small-molecule microarrays, primary screen, biochemical, small-molecule microarray, 635 nm fluorescence, GSK3A (AID 1103). Further: the record names both GSK3A and GSK3B. The following applies: small-molecule microarray binding, fluorescence 635 nm; higher = more signal.
Assay [7] has as its target Epidermal growth factor receptor (Homo sapiens) (UniProt P00533). The assay can be described thus: EGFR binders on small-molecule microarrays, primary screen, biochemical, small-molecule microarray, 635 nm fluorescence (AID 1104).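 Further: score merges 667 nm emission intensity with spot signal to noise over triplicate slides.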 The following applies: EGFR binding, higher = more signal.
For assay [8], the target named is Follistatin-related protein 3 (Homo sapiens) (UniProt O95633). The assay can be described thus: FSTL3 binders on small-molecule microarrays, primary screen, biochemical, small-molecule microarray, 635 nm fluorescence (AID 1105).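 Further: score merges emission near 667 nm and signal to noise per printed spot across three slides.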 The following applies: FSTL3 binding, higher = more signal.
Assay [9] addresses Dickkopf-related protein 1 (Homo sapiens) (UniProt O94907). The assay can be described thus: DKK1 binders on small-molecule microarrays, primary screen, biochemical, small-molecule microarray, 635 nm fluorescence scan (AID 1106).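 Further: score merges emission near 667 nm with signal to noise over three replicate slides.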 The following applies: DKK1 binding, higher = more signal.
Assay [10] has as its system Inhibin beta A chain (activin A). The assay can be described thus: INHBA (activin A) binders on microarrays, primary screen, biochemical, small-molecule microarray, 635 nm fluorescence scan (AID 1107).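 Further: mouse activin A protein probed at 4.33 µg/mL on printed slides; score merges bound-protein fluorescence near 667 nm with spot signal-to-noise.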 The following applies: small-molecule microarray binding, higher = more signal.
The subject of assay [11] is Human papillomavirus type 1a protein E7 (residues 44-93). The assay can be described thus: HPV1a E7 fragment binders on microarrays, primary screen, biochemical, small-molecule microarray, residues 44-93, 635 nm fluorescence (AID 1108).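 Further: E7 fragment applied at 1 µg/mL in TBST for 1 h at 4 C; score combines spot fluorescence with its signal to noise ratio.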 The following applies: small-molecule microarray binding, fluorescence 635 nm; higher = more signal.
Assay [12] in a line: modulators of HCV replicon luciferase signal, primary screen, HCV replication inhibitor project, Huh7 cells, luciferase reporter (AID 1109).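 Further: huh7 hepatoma cells harbouring a luciferase neomycin HCV replicon reporter; luciferase luminescence as measure of HCV replicon replication; test concentration not given here.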 The settings on record: 48 h, higher = more signal.
For assay [13], the target named is Left-right determination factor 2 (Homo sapiens) (UniProt O00292). The assay can be described thus: LEFTY2 binders on small-molecule microarrays, primary screen, biochemical, small-molecule microarray, 635 nm fluorescence scan (AID 1110). The settings on record: LEFTY2 binding, higher = more signal.
For assay [14], the target named is Calmodulin-1 (Homo sapiens) (UniProt P0DP23). The assay can be described thus: CALM1 binders on microarrays, EGTA buffer, profiling panel, biochemical, small-molecule microarray, Cy5-labelled CALM1 (AID 1111).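 Further: labelled calmodulin applied in Tris saline Tween buffer holding calcium plus EGTA and DTT.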 The following applies: Cy5-CALM1 binding fluorescence, higher = more signal.
Assay [15] shares this target. The assay can be described thus: calcium-bound CALM1 binders on microarrays, profiling panel, artefact control for SMM control-protein annotation, biochemical, small-molecule microarray, Cy5-labelled CALM1, plus calcium (AID 1112).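 Further: score merges spot fluorescence with signal to noise from triplicate slides.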 The settings on record: Cy5-CALM1 binding fluorescence, higher = more signal.
A short description of assay [16]: small-molecule microarray binders of probe aWnt5a, primary screen, biochemical, biotinylated probe, 635/667 nm fluorescence (AID 1113).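 Further: score merges 667 nm fluorescence intensity with signal-to-noise per printed feature.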 The settings on record: higher = more signal.
Assay [17] can be described thus: small-molecule microarray binders of probe aShh, primary screen, biochemical, biotinylated probe, 635/667 nm fluorescence (AID 1114).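 Further: probe is biotin-labelled aShh protein from a stem cell growth factor screen; measures binding of labelled protein to compounds printed on the slide; score merges feature fluorescence at 667 nm with signal-to-noise.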 The settings on record: higher = more signal.
Assay [18] is described as follows: small-molecule microarray binders of probe aNog, primary screen, biochemical, biotinylated probe, 635/667 nm fluorescence (AID 1115).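 Further: probe is biotinylated aNog protein used at 0.15 µg/mL for 1 h at 4 C; z-score combines 667 nm fluorescence of each spot with its signal to noise.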 The settings on record: higher = more signal.
The target in assay [19] is Torsin-1A-interacting protein 1 (Homo sapiens) (UniProt Q5JTV8). The assay can be described thus: LAP1 binders from COS7 cell lysate, primary screen, small-molecule microarray, 635/667 nm fluorescence (AID 1116). The settings on record: COS7-hLAP1 lysate binding, 635 nm fluorescence, higher = more signal.
The target in assay [20] is Alpha-bungarotoxin (Bungarus multicinctus) (UniProt P60615). The assay can be described thus: alpha-bungarotoxin binders on microarray, profiling panel, artefact control for SMM control protein annotation, biochemical, small-molecule microarray, Alexa647 label, 635/667 nm fluorescence (AID 1117). The settings on record: alpha-BTX-A647 binding fluorescence, higher = more signal.
Chain of Alpha-bungarotoxin (Bungarus multicinctus) (P60615 whole entry, looked up): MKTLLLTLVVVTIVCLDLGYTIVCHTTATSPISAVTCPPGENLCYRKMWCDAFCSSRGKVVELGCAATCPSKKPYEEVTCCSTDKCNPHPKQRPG

Chain of Fibroblast growth factor 10 (Homo sapiens) (O15520 whole entry, looked up): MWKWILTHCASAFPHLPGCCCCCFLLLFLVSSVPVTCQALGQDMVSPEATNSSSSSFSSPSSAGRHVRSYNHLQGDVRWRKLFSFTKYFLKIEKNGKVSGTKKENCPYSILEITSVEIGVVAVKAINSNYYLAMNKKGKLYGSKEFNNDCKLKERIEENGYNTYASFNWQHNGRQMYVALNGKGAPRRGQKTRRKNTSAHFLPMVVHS
Chain of Torsin-1A-interacting protein 1 (Homo sapiens) (Q5JTV8 whole entry, looked up): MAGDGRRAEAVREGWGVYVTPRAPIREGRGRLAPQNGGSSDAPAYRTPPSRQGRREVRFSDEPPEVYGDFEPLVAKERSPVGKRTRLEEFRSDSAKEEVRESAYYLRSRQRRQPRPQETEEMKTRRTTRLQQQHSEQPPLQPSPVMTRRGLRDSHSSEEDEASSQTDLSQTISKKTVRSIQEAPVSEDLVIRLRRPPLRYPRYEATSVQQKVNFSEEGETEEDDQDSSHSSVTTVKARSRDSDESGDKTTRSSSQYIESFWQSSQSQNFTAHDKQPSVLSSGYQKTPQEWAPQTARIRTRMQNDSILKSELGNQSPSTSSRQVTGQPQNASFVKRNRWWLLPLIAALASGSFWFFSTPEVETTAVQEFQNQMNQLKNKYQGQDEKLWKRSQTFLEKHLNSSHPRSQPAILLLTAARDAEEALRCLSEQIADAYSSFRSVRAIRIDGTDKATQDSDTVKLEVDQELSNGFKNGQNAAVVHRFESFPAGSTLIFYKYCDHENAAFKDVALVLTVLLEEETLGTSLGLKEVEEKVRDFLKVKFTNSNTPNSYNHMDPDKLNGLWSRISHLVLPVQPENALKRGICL
Chain of Left-right determination factor 2 (Homo sapiens) (O00292 whole entry, looked up): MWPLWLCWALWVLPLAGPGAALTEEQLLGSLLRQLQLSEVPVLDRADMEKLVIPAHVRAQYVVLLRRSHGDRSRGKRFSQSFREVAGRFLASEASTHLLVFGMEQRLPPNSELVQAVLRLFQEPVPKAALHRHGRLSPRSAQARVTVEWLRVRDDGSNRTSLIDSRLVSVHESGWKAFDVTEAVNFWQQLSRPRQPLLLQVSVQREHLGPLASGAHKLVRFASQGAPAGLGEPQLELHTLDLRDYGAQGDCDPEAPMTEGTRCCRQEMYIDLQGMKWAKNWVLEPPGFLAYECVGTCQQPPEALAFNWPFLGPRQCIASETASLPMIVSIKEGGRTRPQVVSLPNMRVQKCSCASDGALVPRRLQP
Chain of Follistatin-related protein 3 (Homo sapiens) (O95633 whole entry, looked up): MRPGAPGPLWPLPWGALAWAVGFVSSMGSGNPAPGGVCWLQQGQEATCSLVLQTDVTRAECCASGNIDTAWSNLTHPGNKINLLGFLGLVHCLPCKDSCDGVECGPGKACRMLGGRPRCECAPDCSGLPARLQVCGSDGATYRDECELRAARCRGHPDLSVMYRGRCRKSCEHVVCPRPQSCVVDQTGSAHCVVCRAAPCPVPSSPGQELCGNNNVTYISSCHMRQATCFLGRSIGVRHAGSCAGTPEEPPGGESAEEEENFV
Chain of Epidermal growth factor receptor (Homo sapiens) (P00533 whole entry, looked up): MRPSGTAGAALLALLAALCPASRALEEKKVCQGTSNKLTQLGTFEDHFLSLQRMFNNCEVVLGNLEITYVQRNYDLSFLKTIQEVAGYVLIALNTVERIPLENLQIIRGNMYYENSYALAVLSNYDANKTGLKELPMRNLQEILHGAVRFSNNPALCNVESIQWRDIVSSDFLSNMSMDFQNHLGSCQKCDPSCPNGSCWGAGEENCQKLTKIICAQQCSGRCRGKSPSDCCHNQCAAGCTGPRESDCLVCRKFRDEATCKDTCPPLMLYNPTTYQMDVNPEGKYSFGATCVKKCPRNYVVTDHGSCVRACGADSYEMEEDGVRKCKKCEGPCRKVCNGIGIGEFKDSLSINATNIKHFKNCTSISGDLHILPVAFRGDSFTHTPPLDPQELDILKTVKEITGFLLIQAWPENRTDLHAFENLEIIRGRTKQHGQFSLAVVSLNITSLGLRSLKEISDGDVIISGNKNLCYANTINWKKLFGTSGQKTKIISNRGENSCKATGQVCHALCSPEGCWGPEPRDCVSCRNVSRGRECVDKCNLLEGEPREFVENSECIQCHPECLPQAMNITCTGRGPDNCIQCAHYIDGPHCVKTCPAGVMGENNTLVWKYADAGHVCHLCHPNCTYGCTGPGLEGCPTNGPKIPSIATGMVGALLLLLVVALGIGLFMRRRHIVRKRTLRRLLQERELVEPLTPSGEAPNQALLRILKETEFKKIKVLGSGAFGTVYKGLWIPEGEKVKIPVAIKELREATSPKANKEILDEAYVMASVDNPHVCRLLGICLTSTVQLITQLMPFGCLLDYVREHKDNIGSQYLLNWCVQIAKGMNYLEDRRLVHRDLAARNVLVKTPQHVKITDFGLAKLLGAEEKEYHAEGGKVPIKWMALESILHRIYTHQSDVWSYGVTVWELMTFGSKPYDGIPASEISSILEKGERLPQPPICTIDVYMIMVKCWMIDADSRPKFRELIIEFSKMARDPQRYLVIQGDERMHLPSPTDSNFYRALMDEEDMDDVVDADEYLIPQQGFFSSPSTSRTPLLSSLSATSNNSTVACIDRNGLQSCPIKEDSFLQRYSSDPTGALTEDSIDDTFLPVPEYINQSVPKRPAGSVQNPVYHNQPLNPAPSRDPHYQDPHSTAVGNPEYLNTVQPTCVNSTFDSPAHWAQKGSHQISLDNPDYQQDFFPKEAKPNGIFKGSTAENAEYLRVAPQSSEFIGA
Chain of Dickkopf-related protein 1 (Homo sapiens) (O94907 whole entry, looked up): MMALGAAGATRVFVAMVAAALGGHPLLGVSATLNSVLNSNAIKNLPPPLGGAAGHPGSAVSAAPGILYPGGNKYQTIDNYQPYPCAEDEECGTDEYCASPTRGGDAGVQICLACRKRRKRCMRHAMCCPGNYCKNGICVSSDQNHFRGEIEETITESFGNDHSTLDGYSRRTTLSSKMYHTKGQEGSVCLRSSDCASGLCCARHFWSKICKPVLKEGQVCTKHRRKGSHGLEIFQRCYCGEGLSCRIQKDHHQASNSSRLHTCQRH

On to `CC(C)CCC[C@@H](C)[C@H]1CC[C@@]2(C)C3=C(CC[C@]12C)[C@@]1(C)CC[C@H](OC(=O)c2ccc(C(F)(F)F)nc2)C(C)(C)C1CC3` (stereo not given in full), for which the composite z-score was 0.22 in assay [1]; -0.514 in [2]; -0.491 in [3]; 0.595 in [5]; 0.714 in assay [6]; 0.471 in assay [7]. Besides, the composite z-score was 0.627 in assay [8]; 0.418 in assay [9]; -0.0544 in assay [10]; 0.592 in assay [11]; 0.31 in assay [13]; -0.0347 in assay [14]. Also, the composite z-score in assay [15] is -0.337; in assay [16], -0.162; in assay [17] it was 0.0141; in assay [18], -0.68; in assay [19], 0.69; in assay [20], 0.328. The values for the z-score in assay [4] and in [12] were -0.895 (inactive) and 0.336, respectively.

Take `C=CCNC(=O)[C@H]1[C@@H]2C(=O)O[C@@H](c3ccccc3)[C@@H](c3ccccc3)N2[C@@H](c2ccc(O)cc2)[C@]12C(=O)Nc1ccc(C#CCCO)cc12`: the composite z-score is 0.526 in [1]; 0.0418 in assay [2]; 0.198 in assay [3]; -0.818 in assay [5]; -0.572 in [6]; -0.326 in assay [7]. Further, the composite z-score was -0.561 in [8]; 0.0898 in assay [9]; 0.629 in [10]; -0.336 in [11]; 0.185 in assay [13]; -0.314 in assay [14]. Also, the composite z-score was 0.107 in assay [15]; -0.124 in assay [16]; 0.0982 in assay [17]; -0.161 in assay [18]; -0.428 in [19]; -0.503 in [20]. The z-score in assay [4] was 0.0704 (inactive); in assay [12], 0.142.

For the molecule `COc1ccc([Si](C)(C)[C@@H]2[C@@H](CCO)O[C@]3(C(=O)N(Cc4cccc(N5CCOC5=O)c4)c4ccccc43)[C@H]2C)cc1`, the composite z-score in assay [1] stood at 0.75; in assay [2], 0.644; in assay [3], 0.246; in [5], 0.415; in assay [6] it was 0.67; in [7], 0.0548. Also, the composite z-score in assay [8] is 0.648; in assay [9], 0.405; in assay [10], 0.593; in assay [11], 0.542; in assay [13], 0.133; in assay [14], 1.37. Moreover, the composite z-score in assay [15] is 0.924; in assay [16], -0.0704; in assay [17] it was 0.0756; in assay [18], 0.36; in assay [19] it was 0.412; in assay [20], 1.32. Also, the z-score was -0.871 (inactive) in [4] and -4.17 in assay [12].

As to `CC(C)[Si](C#C[Si](C(C)C)(C(C)C)C(C)C)(O[C@H](C)c1cn(Cc2ccccc2)nn1)C(C)C`, the composite z-score in [1] is 0.733; in [2], -0.0531; in assay [3], -0.252; in assay [5], 0.584; in [6], 0.856; in assay [7] it was 0.361. The composite z-score was 0.688 in assay [8]; 0.0811 in [9]; -0.353 in [10]; 1.2 in [11]; 0.409 in [13]; 0.634 in assay [14]. Besides, the composite z-score was 0.142 in assay [15]; -0.0893 in assay [16]; -0.221 in assay [17]; -0.33 in assay [18]; 0.182 in assay [19]; 0.717 in assay [20]. Besides, the z-score in assay [4] was -0.9 (inactive); in assay [12], 0.16.

With `[N-]=[N+]=Nc1ccccc1[C@H]1OC(c2ccc(OCCCO)cc2)=N[C@@]1(CCS(=O)(=O)c1ccccc1)C(=O)NCc1ccccc1`, the composite z-score turned out to be 0.91 in assay [1]; 0.812 in assay [2]; 0.988 in assay [3]; 1.18 in assay [5]; 1.32 in assay [6]; 0.258 in assay [7]. The composite z-score in [8] turned out to be 1.14; in assay [9], 0.584; in assay [10], 1.05; in assay [11], 1.46; in [13] it was 0.565; in assay [14], 0.937. In addition, the composite z-score in assay [15] was 0.338; in assay [16] it was 0.153; in [17] it was 0.0723; in [18], -0.487; in assay [19], 1.06; in [20], 0.785. In addition, the z-score was -0.431 (inactive) in assay [4] and -0.242 in [12].

On to `Cc1c(NC(=O)/C(C#N)=C/c2cccc([N+](=O)[O-])c2)c(=O)n(-c2ccccc2)n1C`, for which the composite z-score in assay [1] is 0.141; in assay [2] it was -0.123; in assay [3], -0.413; in assay [5], 0.455; in assay [6], 0.797; in [7], 0.53. Further, the composite z-score in [8] came to 0.53; in [9], 0.561; in assay [10], 0.107; in [11] it was 0.785; in [13], 0.285; in [14], 0.619. For the same molecule, the composite z-score was -0.249 in assay [15]; -0.0819 in assay [16]; -0.0793 in assay [17]; -0.346 in [18]; 0.38 in assay [19]; 0.0071 in assay [20]. Also, the z-score was -0.911 (inactive) in assay [4] and -1.44 in [12].
